Laboratory results from PubChem BioAssay AID1159580 (chemical genetic matrix, 2015).
About 2,000 (36%) of roughly 5,500 compounds were called active. Roughly 18% stayed inconclusive and do not appear here. Rule as the data show it: active = normalized growth mostly below about 0.91 (no sharp cut-off); inconclusive = no clear call, values can overlap the other calls; inactive = mostly above about 0.92. The list shows a part of the results.

Test: chemical genetic growth profiling, strain panel (AID 1159580);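 also: tested at 20 µM; growth read once vehicle control cultures reached saturation at 30 °C; 1 = growth at the plate median or of vehicle wells; lower values mean less growth of the strain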
Conditions: S. cerevisiae deletion strains, growth OD

Measured: normalized growth

CCN(CC)CCOCCOC(=O)C(CC)(CC)c1ccccc1
inactive: locus YHR030C, strain SLT2, hits give low values 0.99 | locus YHR079C, strain IRE1, hits give low values 1.01 | locus YJL095W, strain BCK1, hits give low values 0.988 | locus YJR066W, strain TOR1, hits give low values 0.902 | locus YLR113W, strain HOG1, hits give low values 1.03 | locus YNL183C, strain NPR1, hits give low values 0.908 | locus YOR231W, strain MKK1, hits give low values 0.993 | locus YPL256C, strain CLN2, hits give low values 0.972
